LEDGF integ inh = blocks HIV-1 LEDGF/p75-dependent DNA integration. TR-FRET IN-LEDGF/p75 DNA integration, Eu/Cy5. inhibition, % at 3.7 µM. 0.64% of 370,000 active;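 active = inhibition above the screen-wide mean plus 3 SD, cut at about 13% in these data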;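 note: signal is the Cy5 over europium emission ratio at 671 and 618 nm; 0% = plate median of compound wells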
PLC-beta3 inh = blocks human PLC-beta3 enzyme activity. Purified PLC-beta3, fluorogenic substrate, fluorescence. inhibition, % at 12.2 µM. 0.18% of 370,000 active. AID 720704; in the data active = inhibition above about 11%;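 note: 0% = median of compound wells on plate and 100% = full blocker control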
MBD2 DNA inh = inhibitors of human MBD2 binding to methylated oligonucleotide | Q9UBB5 | AID 686964 | 0.31% of 370,000 active | TR-FRET | inhibition, % at 4.4 µM; in the data active = inhibition above about 13%
Target sequence (Q9UBB5 whole entry, looked up): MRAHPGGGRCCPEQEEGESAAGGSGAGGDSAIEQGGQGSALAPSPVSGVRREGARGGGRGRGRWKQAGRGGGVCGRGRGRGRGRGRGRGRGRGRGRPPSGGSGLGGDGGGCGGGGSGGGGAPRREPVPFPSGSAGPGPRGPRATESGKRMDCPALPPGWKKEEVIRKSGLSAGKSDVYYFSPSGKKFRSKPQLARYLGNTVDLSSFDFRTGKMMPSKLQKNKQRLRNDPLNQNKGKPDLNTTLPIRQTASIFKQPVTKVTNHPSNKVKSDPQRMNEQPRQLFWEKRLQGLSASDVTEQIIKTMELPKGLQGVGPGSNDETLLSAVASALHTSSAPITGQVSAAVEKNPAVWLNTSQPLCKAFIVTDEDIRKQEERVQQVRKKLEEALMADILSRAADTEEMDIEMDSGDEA
UHRF1 binding = human UHRF1 methylated DNA binding inhibitors | inhibition, % at 4.4 µM | 0.75% of 370,000 active | UHRF1 binding to methylated oligo, TR-FRET | AID 687016 | Q96T88; in the data active = inhibition above about 21%;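 note: UHRF1 SRA domain binding a hemimethylated CpG hairpin DNA probe; 0% = median of test compound wells and 100% = reference inhibitor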
PLC-gamma1 inh = PLC-gamma1 (human) inhibition, primary screen. P19174. purified PLC-gamma1, fluorogenic substrate, fluorescence. inhibition, % at 12.2 µM. 0.84% of 370,000 active; in the data active = inhibition above about 9.5%
The depositor's hits bear a star; i = inactive. Most compounds without a hit are left out; they make up all but 2.4% or so of the library.

SMILES	LEDGF integ inh	PLC-beta3 inh	MBD2 DNA inh	UHRF1 binding	PLC-gamma1 inh
CC(=O)Nc1ccc(O)c(-c2nc3ccccc3s2)c1	-5	i	1	39*	i
Cc1ccc(-n2c(SCC(=O)NN=Cc3c[nH]c4ccccc34)nnc2-c2ccccc2)cc1	-4	-7	6	2	4
CNC(=S)Nc1cc(OC)c(NC(=O)c2ccco2)cc1OC	-2	1	-5	43*	-1
O=C(NC1CCN(Cc2ccccc2)CC1)c1ccccc1OCc1ccccc1	6	-4	1	-3	3
CCOC(=O)C1CCN(Cc2ccc(OC)cc2OC)CC1	-2	0	-3	1	2
O=C(O)c1ccc(-c2ccc(/C=c3/sc4nc5ccccc5n4c3=O)o2)cc1Cl	8	-15	8	40*	-2
COc1ccc(CNC(=O)c2cc(S(=O)(=O)N3CCCCC3)ccc2N2CCOCC2)cc1OC	-3	-3	1	30*	0
CCCCNC(=O)C1(C(=O)C2CC2)CC(C(=O)OCC)=NO1 (stereo not drawn)	-3	3	-1	1	-2
Cc1ccc(-c2nc(C(Cl)Cl)c3ccccc3n2)cc1	-1	-5	4	47*	-1
CC1(C)CC2CC(C)(CN2C(=O)COC(=O)c2ccccc2C(F)(F)F)C1 (stereo not drawn)	-6	-5	12	0	12*
O=[N+]([O-])c1cc(S(=O)(=O)N2CCOCC2)ccc1N1CCNCC1	2	6	1	4	-1
O=C(OCCN1CCN(C2CN(Cc3cn(Cc4ccccc4C(F)(F)F)nn3)S(=O)(=O)C2)CC1)c1cc2ccccc2o1 (stereo not drawn)	-2	5	4	7	1
CCOC(=O)C1(Cc2cccc(OC)c2)CCN(C/C=C/c2ccccc2)CC1	-2	-1	3	33*	1
CC(C)(CN1CCNCC1)NS(=O)(=O)c1ccc(Cl)cc1	8	-1	3	2	16*
O=C(c1ccccc1)N1CCC(=O)N1c1ccccc1	-2	-1	1	37*	-2
CN1C(=S)N(c2cccnc2)C(=O)/C1=C\c1ccc(N(C)C)cc1	-8	-6	-11	43*	1
CN(Cc1ccccc1)c1nc(-c2cccc([N+](=O)[O-])c2)nc2ccccc12	-2	1	3	23*	0
FC(F)(F)COc1nc(N2CCOCC2)nc(N(c2ccccc2)c2ccccc2)n1	2	-32	-7	-1	13*
CC1=C(C)CC(C(=O)NNC(=O)c2cccc(Cl)c2)C(C(=O)O)C1 (stereo not drawn)	2	0	-3	1	1
O=C(CN(c1cccc(C(F)(F)F)c1)S(=O)(=O)c1ccc(Cl)c([N+](=O)[O-])c1)NCc1ccc(F)cc1	4	11*	-1	5	8
CC(C)C[C@H](NC(=O)N1CCn2c1nc1ccccc12)C(=O)NCCc1ccccc1	1	-3	2	52*	2
Cc1ccc(NC(=O)C(=O)NCC2CCCN2S(=O)(=O)c2cccs2)cc1 (stereo not drawn)	-1	-9	-4	0	-3
O=C1CC2(CCN(C(=O)c3ccccc3F)CC2)Oc2ccccc21	0	-17	-7	0	-19
O=C(CN1c2cccc3cccc(c23)S1(=O)=O)Nc1ccccc1	7	-244	-9	69*	-168
CCN1CCN(CC2CC3C=CC2C3)CC1 (stereo not drawn)	3	5	2	0	4
SMILES	LEDGF integ inh	PLC-beta3 inh	MBD2 DNA inh	UHRF1 binding	PLC-gamma1 inh
O=C(O)c1cccc2c1C(=O)c1ccccc1-2	5	-7	-3	0	-1
Cc1cccc(NC(=O)CSc2nnc(SCc3ccc(Cl)cc3)s2)c1	-3	-9	-2	2	-2
CCCCn1c(N)c(N(CCOC)C(=O)CSCc2ccccc2C)c(=O)[nH]c1=O	7	-5	13	33*	0
COc1ccc(CN(C)CCc2ccccn2)cc1OC	2	13*	3	4	11*
COc1ccccc1C(=O)NCC(=O)N/N=C/c1ccc([N+](=O)[O-])cc1	1	3	-5	25*	2
CCN(CC)c1ccc(-c2nnc(SCC(=O)N(CCOC)c3c(N)n(CC(C)C)c(=O)[nH]c3=O)o2)cc1	-1	-53	1	80*	-52
COc1ccccc1NC(=O)c1cc(S(=O)(=O)N2CCCCCC2)ccc1F	-7	-5	0	9	2
CCOC(=O)[C@]12CCCC3=C1N(CCC3)C(=O)[C@@H](CC(=O)NCCC(C)C)C2	-1	1	1	0	1
COc1ccccc1Cc1c(C(C)(C)C)nc2c3ccccc3ccn12	2	-88	6	23*	-67
CC(C)c1ccc(CN2CC(C(=O)Nc3ccccc3)CC2=O)cc1 (stereo not drawn)	0	0	-1	27*	1
CS(=O)(=O)N(Cc1ccc(C(=O)NC2CCCCC2O)cc1)c1ccccc1 (stereo not drawn)	-1	-1	-3	-1	2
COC(=O)C1=C(C)N(c2ccccc2)C(=S)NC1c1ccccc1C(F)(F)F (stereo not drawn)	-6	-4	-2	44*	2
O=C(OCc1ccccc1)N(CCCCN(CCCNCc1ccccc1)C(=O)OCc1ccccc1)CCCNCc1ccccc1	3	4	1	-2	10.0*
c1ccc(COc2ccc(OCCCNC3CCCC3)cc2)cc1	8	-2	9	31*	9
COc1ccc(NC(=O)c2c[nH]n3c(=O)cc(C4CCN(C(=O)OC(C)(C)C)CC4)nc23)cc1Cl	1	1	7	39*	-2
CCOP(=O)(OCC)C(NC(=O)Nc1ccc(Cl)cc1)C(N)=O (stereo not drawn)	1	-1	-6	3	-2
COC(=O)C1CN(CCc2ccccc2)CCS(=O)(=O)N1Cc1ccc(C)cc1 (stereo not drawn)	-1	2	4	5	-1
Cc1cccn2cc(-c3ccc(S(=O)(=O)N4CCCCC4)cc3)nc12	-1	i	10	25*	-475
COC(=O)[C@]12C[C@H](CC(=O)NCCCCc3ccccc3)C(=O)N(CCc3ccc(OC)c(OC)c3)C1=C[C@H](COCc1ccccc1)O[C@@H]2C	0	0	-1	-1	2
CCCOc1ccc(C(=O)N2CCC(Oc3cccnc3)CC2)cc1	4	4	-2	1	0
O=C(CN1CCN(c2ccccc2)CC1)NCc1ccc(F)cc1	0	-8	4	4	1
CCOc1ccc(Oc2c(Cl)cnn(Cc3cccc4ccccc34)c2=O)cc1	-1	-1	4	2	0
CCCCN(C(=O)c1cccc(-c2ccc(OC(C)=O)cc2)c1)c1c(N)n(CCC)c(=O)[nH]c1=O	4	-1	-2	73*	1
COCC(=O)Nc1c(C(=O)Nc2ccc3c(c2)OCO3)oc2ccccc12	0	-8	2	51*	-2

High-throughput results deposited in PubChem BioAssay by The Scripps Research Institute Molecular Screening Center.
